Test results from PubChem BioAssay AID589 (National Center for Advancing Translational Sciences (NCATS), 2007).
Several values for one entry are separate records, joined by “and”; a condition that tells them apart may be missing. Identical values can stand only once. Screen size: about 59,000 compounds; about 6,200 (11%) were called active. Not shown: some 9% with an inconclusive outcome. No stated cut-off is given here; in the data, active means max dye-equivalent concentration above about 10 nM; inconclusive means mostly about 1.1 nM to 9.6 nM; inactive means weaker than that. This excerpt belongs to a sample that is enriched for actives.

Test: qHTS Assay for Spectroscopic Profiling in 4-MU Spectral Region
Details: compound autofluorescence, 340/450 nm, 4-MU equivalents; hits give high values
Procedure, shortened: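 Compounds in 100 mM Tris, pH 8.0, incubated 15 min at room temperature, then fluorescence read at 340 nm excitation/450 nm emission. Signal converted to 4-MU dye-equivalent concentration using an on-plate six-point 4-MU standard curve.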

Row | SMILES | max dye-equivalent concentration
1 | Cc1cc(C)c2c(c1)c(C)cc1nnc(SCC(=O)NCc3ccco3)n12 | inactive
2 | O=C(CC1N=C2c3ccccc3N=C(SCc3ccccc3Cl)N2C1=O)NCc1ccco1 (stereo not drawn) | 1.8e-08 M (active)
3 | CN(C)C(=O)/N=N\C(=O)N(C)C | inactive
4 | Cc1ccccc1-n1c(SCC(=O)NCc2cccs2)nnc1-c1ccncc1 | inactive
5 | O=C(c1ccco1)N1CCC2(CC1)CCN(c1ncccn1)CC2 | inactive
6 | Cc1cccc(OCc2nnc(SCn3nnc4ccccc4c3=O)o2)c1 | inactive
7 | Oc1c(CN2CCOCC2)ccc(CN2CCOCC2)c1O | inactive
8 | O=C(CSc1nnc(-c2ccco2)n1Cc1ccccc1)NC(=O)NCc1ccco1 | inactive
9 | COc1ccc2nc(NC(=O)c3ccc(Br)s3)sc2c1 | 4.6e-07 M (active)
10 | COc1cccc(Oc2ccc(N)cc2)c1 | inactive
11 | COc1ccc(C(=O)N2CCC3(CC2)CCN(c2ccccn2)CC3)cc1 | inactive
12 | CN1C(=O)c2ccc(NC(=O)C3CCCCC3)cc2C1=O | 2.3e-07 M (active)
13 | Cc1ccc(S(=O)(=O)c2nc(NCCCn3ccnc3)sc2Cl)cc1 | inactive
14 | O=C(CSc1nnc(-c2ccoc2)o1)N1CCOCC1 | inactive
15 | COC(=O)c1ccc(Oc2nc(Nc3ccc(F)cc3)nc(N3CCCC3)n2)cc1 | inactive
16 | CCCCNC(=O)CSc1nnc(-c2ccco2)n1C | inactive
17 | CCCCOc1ccccc1/C=c1/sc2nc(-c3oc4ccccc4c3C)nn2c1=O | inactive
18 | COc1ccc(OCc2ccc(-c3nc4ccccc4c(=O)n3N)o2)cc1 | inactive
19 | Cc1ccccc1NC(=O)NCc1ccco1 | inactive
20 | Cn1cc(-c2nc3cnc(N4CCNCC4)nc3n(CCc3ccccc3)c2=O)c2ccccc21 | inactive
21 | CCOC(=O)N1CCN(CC(=O)c2ccc3c(c2)CCN3)CC1 | 1.2e-08 M (active)
22 | CC(=O)Nc1ccc(-c2cn3cccnc3n2)cc1 | 6.1e-06 M (active)
23 | COc1cc(C2C(C#N)=C(C)NC3=C2C(=O)CC(C)(C)C3)ccc1O (stereo not drawn) | 1.3e-08 M (active)

Row | SMILES | max dye-equivalent concentration
24 | O=c1oc2cc(O)ccc2cc1-c1ccc(F)cc1 | 9.5e-08 M (active)
25 | CC(=O)c1cc(C#N)c(SCC(=O)C(C)(C)C)nc1C | inactive
26 | Cn1c(=O)c2c(nc(N3CCCCCC3)n2CC(=O)c2ccc(Br)cc2)n(C)c1=O | inactive
27 | CCS(=O)(=O)NCCc1ccc(OC)c(OC)c1 | inactive
28 | Cc1ccc(S(=O)(=O)N2CCCC2C(=O)NCc2ccco2)cc1 (stereo not drawn) | inactive
29 | CCc1nc2ccccc2n(CCOCCOCCn2c(=O)c(CC)nc3ccccc32)c1=O | 3.4e-08 M (active)
30 | Cc1c(C)c2cc3c4c(oc3c(C)c2oc1=O)CCCC4 | 3e-08 M (active)
31 | COC(=O)C(C)N(C#N)c1nc(C)nc(C)n1 (stereo not drawn) | inactive
32 | CCC(=O)c1ccc(OCC(O)CN2CC(C)OC(C)C2)cc1 (stereo not drawn) | inactive
33 | Cn1c(=O)c2c(nc(CN3CCOCC3)n2Cc2ccccc2)n(C)c1=O | inactive
34 | CCOC(=O)CCc1c(C)c2ccc(OCc3nn[nH]n3)c(C)c2oc1=O | 2.4e-08 M (active)
35 | CCCCNc1nc2c(c(=O)[nH]c(=O)n2C)n1CCOc1ccccc1 | inactive
36 | Nc1nc(SCCOc2ccccc2)n[nH]1 | inactive
37 | Cc1cc(C)c(C(=O)CN2C(=O)CCC2=O)cc1C | inactive
38 | O=C1NC(=O)[C@@](Cc2ccccc2)(c2cccnc2)N1 | inactive
39 | COc1ccccc1Nc1ncnc2c1oc1ccccc12 | 7.3e-08 M (active)
40 | O=C(Nc1ccc(-c2nnc(-c3ccccc3)o2)cc1)C1CCCO1 (stereo not drawn) | inactive
41 | COc1cc(C(=O)Nc2nccs2)cc(OC)c1OC | inactive
42 | CCC1=C(C(=O)OC)C(c2cc(OC)ccc2OC)C(C#N)=C(N)O1 (stereo not drawn) | inactive
43 | CCCC(=O)Nc1ccc2c(c1)nc1n2CCSC1 | inactive
44 | CCOC(=O)N1CCN(CC(=O)Nc2cc(C)nn2-c2nc3ccccc3s2)CC1 | inactive
45 | O=S(=O)(c1cccs1)N1CCc2ccccc2C1 | inactive
46 | CC(C)(C)NCC[C@@H](O)c1cc(C(F)(F)F)nc2c(C(F)(F)F)cccc12 | inactive

Row | SMILES | max dye-equivalent concentration
47 | O=C1N=C(N2CCOCC2)CS1 | inactive
48 | C=CCSC1=C(C#N)C(c2cc(Br)c(O)c(OC)c2)CC(=O)N1 (stereo not drawn) | inactive
49 | CC(NC(=O)CSc1nc2c(cc1C#N)CN(C)CC2)c1ccccc1 (stereo not drawn) | 2.2e-08 M (active)
50 | O=C(c1cccs1)N1CCC(c2nc3ccccc3s2)CC1 | inactive
51 | COc1c(F)c(F)c(-c2csc(N)n2)c(F)c1F | 1.5e-08 M (active)
52 | Cc1cc(C)nc(SCc2nnc(SCC(=O)OC3CCCCC3)o2)n1 | inactive
53 | COc1ccc(OC)c(S(=O)(=O)Nc2ccccc2F)c1 | 6.6e-08 M (active)
54 | O=C1CC2(CCCCC2)Oc2ccc(OCC(=O)N3CCOCC3)cc21 | 1.2e-06 M (active)
55 | O=C(O)c1cccc(S(=O)(=O)NCCO)c1 | inactive
56 | CCOC(=O)CN(C)Cc1c[nH]c2ccccc12 | inactive
57 | CN(C)/C=C/c1c(C#N)c(=O)ncn1Cc1ccccc1 | inactive
58 | C=CCn1c(=O)c2ccccc2n2c(SCC(=O)N3CCCc4ccccc43)nnc12 | inactive
59 | O=C(O)C1C2C=CC(C2)C1C(=O)N1CCN(CCO)CC1 (stereo not drawn) | inactive
60 | COc1ccc(OC)c(NC(=O)CSc2nc(N)c(-c3ccccc3)c(=O)[nH]2)c1 | inactive
61 | O=C(CCC(=O)N1CCN(S(=O)(=O)c2ccccc2)CC1)NC1CCCc2ccccc21 (stereo not drawn) | inactive
62 | COc1ccccc1-c1cc(NCc2cccs2)ncn1 | inactive
63 | COc1ccc(C[C@H](N)C(=O)N[C@@H]2[C@H](O)[C@H](n3cnc4c(N(C)C)ncnc43)O[C@@H]2CO)cc1 | inactive
64 | O=C(O)CCC(=O)N(Cc1cccs1)Cc1cccs1 | inactive
65 | CCOC(=O)CCc1c(C)c(C#N)c2[nH]c3ccccc3n2c1=O | 5.3e-06 M (active)
66 | Cc1cccc2nc(CNc3ccc(F)cc3)cn12 | inactive
67 | COc1ccc2c(c1OC)C(=O)OC2c1c(O)nc(SC)n(-c2ccccc2)c1=O (stereo not drawn) | inactive
68 | C=CCn1c(SCC(=O)NC23CC4CC(CC(C4)C2)C3)nc(O)cc1=O | inactive
69 | Cc1nc2nc(SCC(=O)NCc3ccco3)nn2c(C)c1Cc1ccccc1 | inactive

Row | SMILES | max dye-equivalent concentration
70 | Cn1c2c(c(=O)n(C)c1=O)C(c1ccc(O)cc1)Nc1ccccc1O2 (stereo not drawn) | inactive
71 | CCOc1ccccc1NC(=O)Nc1cc(OC)ccc1OC | inactive
72 | C=CCNc1nnc(SCC(=O)N2CCCCC2)c2ccccc12 | 1.6e-08 M (active)
73 | CN1C(=O)c2ccc(NC(=O)c3c(F)c(F)c(F)c(F)c3F)cc2C1=O | 9.8e-08 M (active)
74 | O=c1c(CCc2ccccc2)nc2cncnc2n1C1CC1 | inactive
75 | COC(=O)N1CCC[C@@]2(CCN(C(=O)NC(C)C)C2)C1 | inactive
76 | COc1cccc(Cn2c(=O)cnc3cncnc32)c1 | inactive
77 | CCC(c1nnnn1Cc1ccco1)N(CCc1ccccc1)Cc1cc2ccc(OC)cc2[nH]c1=O (stereo not drawn) | inactive
78 | CC(=O)N1CCC2(CC1)CCN(c1ccncc1)CC2 | inactive
79 | CCOC(=O)c1c(C(C#N)C#N)cc(C)nc1C | inactive
80 | O=C(O)CSCNC(=O)CC12CC3CC(CC(C3)C1)C2 | inactive
81 | CCOC(=O)c1sc(NC(=O)CSc2nnc(-c3ccco3)o2)c(C(=O)OCC)c1C | inactive
82 | O=C(Nc1ccc(Cl)cc1)c1ccsn1 | inactive
83 | COc1ccccc1CNC(=O)C1CCN(c2nc3ccccc3o2)CC1 | inactive
84 | O=C1C(=O)N(CCN2CCOCC2)C(c2ccccn2)/C1=C(/O)c1ccc(Cl)cc1 (stereo not drawn) | inactive
85 | O=C(C1CCC(C(=O)N2CCCC2)CC1)N1CCCC1 (stereo not drawn) | inactive
86 | CCCNS(=O)(=O)c1ccc2c(c1)CCCN2C(C)=O | inactive
87 | Cc1cc(=O)n2c3c(cccc13)CCC2 | inactive
88 | CCCOc1ccccc1-c1nc(SCCC(=O)O)n[nH]1 | inactive
89 | Cc1cnc(CNc2ncncc2-c2ccccc2Cl)cn1 | inactive
90 | O=C(COC(=O)c1ccc(Oc2ccccc2)cc1)Nc1nnc(-c2ccccc2)o1 | inactive
91 | Cc1cccc(Cn2c(SCCO)nc3c2c(=O)n(C)c(=O)n3C)c1 | inactive
92 | CCOc1ccc2c(c1)cc(CN(C(=O)CC)C1CCCCC1)c1nnnn12 | inactive

Row | SMILES | max dye-equivalent concentration
93 | O=C(NCCc1ccc2c(c1)OCCO2)c1cc2ccccc2o1 | inactive
94 | CSc1cccc(NC(=O)CSc2ccccc2)c1 | inactive
95 | CC1CN(C2CCCCC2)c2nc3c(c(=O)n(C)c(=O)n3C)n2C1 (stereo not drawn) | inactive
96 | COc1cc(C(=O)Nc2oc(-c3ccccc3)c(-c3ccccc3)c2C#N)cc(OC)c1OC | 1.1e-08 M (active)
97 | Cc1ccc2cc(C#N)c(SCC(=O)NCC3CCCO3)nc2c1C (stereo not drawn) | inactive
98 | NC(=O)CSC1=Nc2ccccc2C2=NC(CCC(=O)NCc3ccc(F)cc3)C(=O)N12 (stereo not drawn) | 4.6e-07 M (active)
99 | C(=C\c1ccccc1)/CSc1nnc(-c2cccnc2)n1Cc1ccco1 | inactive
100 | O=C(NCc1cccs1)C1CCN(S(=O)(=O)c2ccc3c(c2)OCCO3)CC1 | inactive
101 | C=CCn1c2ccccc2c2nnc(SC(CC)C(=O)Nc3nc(C)c(C(=O)OCC)s3)nc21 (stereo not drawn) | 4.6e-08 M (active)
102 | c1ccc(-c2cn3cccnc3n2)cc1 | 5.1e-06 M (active)
103 | COC(=O)c1[nH]c2ccccc2c1NC(=O)CN1CCCc2ccccc21 | inactive
104 | CCOc1ccccc1N(CC(=O)NC1CCCCC1)C(=O)CCCC(=O)Nc1ccccn1 | inactive
105 | COC(=O)c1c(NC(=O)CSc2nncs2)sc2c1CCCCC2 | inactive
106 | CCCn1c(SCC(=O)N2CCc3ccccc32)nnc1-c1ccncc1 | inactive
107 | COc1ccc(NC(C)=O)cc1NC(=O)CN1CCN(C2c3ccccc3-c3ccccc32)CC1 | inactive
108 | N#CC1=C(N)C(C#N)(C#N)[C@H](c2ccsc2)[C@H]2COCC=C12 | 1.3e-08 M (active)
109 | Cc1ccc(C(=O)CS(C)(=O)=O)cc1 | 2e-08 M (active)
110 | O=C(c1ccco1)N1CCC[C@@]2(CCN(Cc3nccs3)C2)C1 | inactive
111 | COc1c(C)c2c(c(O)c1C/C=C(\C)CCC(=O)O)C(=O)OC2 | 7e-08 M (active) and 1.5e-08 M (active)
112 | Cc1cc(C)c(C#N)c(SCS(=O)c2ccc(C(C)(C)C)cc2)n1 (stereo not drawn) | inactive
113 | Cc1ccc(S(=O)(=O)Cn2nnnc2CN2CCN(Cc3ccc4c(c3)OCO4)CC2)cc1 | inactive
